INS-1E GSIS act: GLuc luminescence reporter in INS-1E cells, primary screen for activators of glucose-dependent secretion of insulin; activation, % at 16.6 µM; AID 743287; INS-1E GLuc reporter insulin secretion, 2-3 h; 0.61% of 370,000 active;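 active = lowest replicate activation of at least 40%, so every replicate reaches that level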
NRP1-CendR mod: modulators of CendR peptide binding to human neuropilin-1. O14786. FAM-RPARPAR peptide binding to NRP-1, fluorescence polarization. inhibition, % at 25 µM. 0.85% of 360,000 active;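 active = inhibition or corrected inhibition above about 18%, plus a signal ratio from 0.5 to 1.5, limit read from the data, passing the limit was not always enough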
ABCB6 inh MLPCN: inhibitors of human ABC transporter ABCB6; Q9NP58; K562-ABCB6 porphyrin accumulation, flow cytometry, 1 h; hits give low values; fluorescence ratio to DMSO, % at 10 µM; 0.19% of 360,000 active;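 active = fluorescence ratio to DMSO below 75%, the collection mean minus 3 SD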;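 note: signal is porphyrin accumulated inside mitochondria; lower ratio means ABCB6 inhibition with less porphyrin fluorescence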
ARNT TACC3 PPI: disruptors of human ARNT/TACC3 interaction; Q9Y6A5; AlphaScreen His-ARNT PAS-B/GST-TACC3 binding, luminescence; TACC3 fragment carries E629A point mutation; inhibition, % at 9.99 µM; 0.66% of 390,000 active; AID 623870;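 active = mean inhibition of replicates at least 50% and at least half of replicates each reaching 50%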
iPSC survival up: enhancers of human iPSC single-cell survival | hiPSC single-cell survival, ATPlite luminescence; 100% = ROCK inhibitor wells, 0% = DMSO | survival enhancement, % at 20 µM | 0.044% of 360,000 active; in the data active = survival enhancement above about 18%;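 note: cells exposed to compounds for 16 hours before the ATP read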
Hits are given with their value; i = inactive; nt = not tested or not shown; + = active, no number. Rows were chosen to be rich in hits. Some 1.8% of all compounds tested hit in one or more screens of this group.

SMILES | INS-1E GSIS act | NRP1-CendR mod | ABCB6 inh MLPCN | ARNT TACC3 PPI | iPSC survival up
C/C=C(/C)C(=O)O[C@@H]1c2cc(OC)c(OC)c(OC)c2-c2c(cc3c(c2OC)OCO3)C[C@H](C)[C@]1(C)O | i | 28 | i | i | i
c1ccc2c(C[C@@H]3CNCCN3CCCCC3CCCCC3)cccc2c1 | nt | i | i | i | i
COCCCNC(=S)NNC(=O)c1csc(C)n1 | nt | i | i | 57 | i
C[C@@H]1CCCCO[C@H](CN(C)S(=O)(=O)c2cccs2)[C@H](C)CN([C@H](C)CO)C(=O)c2cc(NS(=O)(=O)c3ccccc3)ccc2O1 | i | nt | nt | i | nt
Cc1nnc(N/N=C/C(C)c2ccccc2)[nH]c1=O (centres undefined) | nt | i | i | 63 | i
Cc1ccc(S(=O)(=O)Nc2ccc3c(c2)C(=O)N([C@H](C)CO)C[C@@H](C)[C@H](CN(C)S(=O)(=O)c2ccccc2)OCCCC[C@@H](C)O3)cc1 | i | nt | nt | i | nt
CCC(=O)N1CC[C@@H]2[C@H](CO)Nc3ccc(-c4ccc(C(=O)N(C)C)cc4)cc3[C@@H]21 | i | nt | nt | i | nt
COc1ccc(-c2nc(-c3ccccn3)nc(N3CCN(C)CC3)c2C#N)cc1 | i | i | i | i | i
C[C@@H]1CN([C@@H](C)CO)C(=O)c2cc(/C=C/c3ccccc3)cnc2O[C@@H]1CN(C)C(=O)C1CC1 | i | nt | nt | nt | nt
CCCc1cc(NCC2CCCO2)n2c(nc3ccccc32)c1C#N (centres undefined) | 57 | i | i | i | i
CC(=O)Oc1cc2c(c3ccccc13)CCC2=O | i | 30.9 | i | i | i
C=CCNC(=S)N1N=C(c2ccco2)CC1c1ccco1 (centres undefined) | i | i | i | + | i
COc1ccc2c3c([nH]c2c1)[C@H](CO)N(C(=O)CC1CC1)CC31CN(Cc2ccncc2)C1 | i | nt | nt | nt | nt
CC1CCC/C(=N\NC(=O)c2ccncc2)C1 (centres undefined) | i | 30.0 | i | i | i
O=S(=O)(O)c1cc(O)c(N=Nc2ccc(O)cc2O)c2ccccc12 | i | i | i | 93 | i
CC(C)N1CCc2c(sc(NC(=O)CCS(=O)(=O)c3ccccc3)c2C(N)=O)C1 | i | 25.1 | i | i | i
C[C@@H]1CN([C@H](C)CO)C(=O)Cc2cc(NC(=O)CCC(F)(F)F)ccc2O[C@@H]1CN(C)S(C)(=O)=O | i | nt | nt | nt | nt
C[C@@H]1CN([C@@H](C)CO)C(=O)c2cc(NC(=O)NC3CCCCC3)ccc2O[C@@H](C)CCCCO[C@@H]1CN(C)C(=O)CCCN(C)C | i | nt | nt | i | nt
O=C(O)c1ccc2c(c1)C(=O)N(c1ccccc1-c1ccccc1)C2=O | nt | i | i | i | i
CCCc1nnc(NC(=O)c2cc3ccccc3oc2=O)s1 | i | 26 | i | i | i
CCN1CCN(C(c2ccc(C(F)(F)F)cc2)c2ccc3cccnc3c2O)CC1 (centres undefined) | i | i | i | 80 | i
COc1ccc(CN/C(C)=C(/C#N)C(N)=O)cc1OC | 65 | i | i | i | i
C[C@H](CO)N1C[C@H](C)[C@H](CN(C)Cc2ccc(Cl)c(Cl)c2)Oc2c(NC(=O)C3CCOCC3)cccc2C1=O | i | nt | nt | i | nt
CCCCc1c(-c2ccccc2OC)ncn1CCc1ccccc1 | 46 | i | i | nt | i
C[C@@H](NC(=O)c1nc[nH]c1C(=O)N[C@@H](Cc1ccccc1)C(=O)OCc1ccccc1)c1ccccc1 | i | i | i | i | i
SMILES | INS-1E GSIS act | NRP1-CendR mod | ABCB6 inh MLPCN | ARNT TACC3 PPI | iPSC survival up
Cc1nnc(C)n1/N=C/c1c(O)ccc2ccccc12 | i | i | i | i | i
O=C1C(Cl)=C(NS(=O)(=O)c2ccc([N+](=O)[O-])cc2)C(=O)c2ccccc21 | i | 26 | i | i | i
CC(=O)Nc1cccc2c1O[C@H](CN(C)C(C)=O)[C@@H](C)CN(C)C2=O | i | nt | nt | nt | nt
Cc1ccc(S(=O)(=O)Nc2ccc3c(c2)C(=O)N([C@@H](C)CO)C[C@@H](C)[C@@H](CN(C)C(=O)c2ccncc2)OCCCC[C@H](C)O3)cc1 | i | nt | nt | i | nt
O=C(c1cccnc1)N1CC[C@@H]2[C@H](CO)Nc3ccc(-c4ccccc4)cc3[C@@H]21 | i | nt | nt | i | nt
COc1ccc(NC(=O)N(C)C[C@@H]2Oc3cc(C#CCN(C)C)ccc3S(=O)(=O)N([C@@H](C)CO)C[C@@H]2C)cc1 | i | nt | nt | i | nt
CCCCc1c(-c2ccccc2OC)ncn1CCc1ccc(OC)cc1 | i | i | i | nt | i
CCCNC(=O)[C@H]1[C@H](CO)[C@H]2Cn3c(ccc(C4=CCCC4)c3=O)[C@@H]1N2S(C)(=O)=O | i | nt | nt | nt | nt
CCOC(=O)c1nc(-c2ccccc2)oc1N(C)C | 84 | i | i | i | i
C[C@@H]1CN([C@@H](C)CO)C(=O)c2cc(-c3ccncc3)cnc2O[C@H]1CN(C)C(=O)C1CC1 | i | nt | nt | nt | nt
COc1ccc(CNC(=O)CN2C(=O)NC3(CCCCCC3)C2=O)cc1 | 61.6 | i | i | i | i
N#Cc1c(=O)c2nc(NCc3ccccc3)ncc2n2ccccc12 | nt | i | i | 53 | i
CCCNC(=O)C1(C)CCN1C(=O)Cc1ccc(C(C)(C)C)cc1 (centres undefined) | i | i | i | nt | i
COc1ccccc1NC(=O)CSc1ccc2nnc(-c3cccnc3)n2n1 | i | i | i | 71 | i
COC(=O)/C=C/c1ccc2c(c1)S(=O)(=O)N(c1cccc(OC)c1)[C@H]2CC(=O)OC | i | i | i | i | i
COc1ccc2c(c1)[C@@]1(OCCC=C[C@H]1C)C(=O)N2C/C=C(\C)CCC=C(C)C | i | nt | nt | nt | nt
O=C(CCc1nc(-c2ccccc2Cl)no1)NC1CCCC1 | i | i | i | i | i
COc1cc2oc(=O)ccc2cc1[C@@H](O)[C@@H]1OC(C)(C)OC1(C)C | i | 27 | i | i | i
Cc1nn(-c2ccccc2)c(C)c1C(=O)OCC(=O)N1c2ccccc2NC(=O)C1(C)C | nt | 30.5 | i | i | i
NC1=C(Br)C(=O)c2ncccc2C1=O | i | 28 | i | 64 | i
CC(C)NC(=O)NCC[C@H]1CC[C@H](NC(=O)Nc2ccccc2)[C@@H](CO)O1 | i | nt | nt | i | nt
COc1ccc(S(=O)(=O)N(C)C[C@H]2Oc3ccc(NC(=O)CCCCCC(=O)Nc4ccccc4N)cc3C(=O)N([C@@H](C)CO)C[C@@H]2C)cc1 | i | nt | nt | nt | nt
Cn1nc(C(C)(C)C)cc1N1C(=O)CCC1(C)C(=O)NC1CCCCC1 (centres undefined) | i | i | i | nt | i
CCCc1c(C)c2ccc(OCC(C)=O)cc2oc1=O | 51 | i | i | i | i
CN(C)c1cncc(C(=O)O)c1 | 63 | i | i | i | i
COC(=O)C1=C(C)N(Cc2cccc(C(F)(F)F)c2)C(=NCc2ccc3c(c2)OCO3)NC1c1cccc(F)c1 (centres undefined) | 40 | nt | nt | nt | nt
